Experimental findings from PubChem BioAssay AID1224855 (National Center for Advancing Translational Sciences (NCATS), 2016) are described below.

Records with an inconclusive call do not appear. Entries that show only a call come without a potency. Calls of active or inactive are those of the source. Calls follow the shape of the dose curve; as a rule, active = well fitted inhibition curve with a large enough effect; inconclusive = small, poorly fitted or top-dose-only effect; inactive = no such curve, though single readings can be large or run the other way.

The assay in a line: Confirmation assay for measurement of the activity of small molecule inhibitors on Zika virus induced Caspase-3 activity in human iPSC derived neural progenitor cells (hNPCs). Conditions: hNPC ZIKV-induced caspase-3/7, Caspase-Glo luminescence, 6 h; series mostly up to 46.1 µM. The text has this: National Center for Advancing Translational Sciences [NCATS] Johns Hopkins University School of Medicine Florida State University Assay Overview: Increase in the Caspase-3 activity indicates an activation of apoptosis cell death pathway caused by Zika virus infection in certain types of neuronal cells including human neural progenitor cells (hNPCs), astrocytes, and astrocytoma cell line (SNB-19). This cell-based caspase-3 activity assay measures the increased caspase-3 activity in the human iPSC derived neural progenitor cells (hNPCs) after a 6-hour Zika virus infection with a luminescence readout. A decrease in the luminescence signal in this assay by small molecule treatment indicates an inhibitory effect of that small molecule on the Zika virus induced caspase-3 activity that may correlate with its effect on reduction of Zika virus caused cell death.
Assay Protocol Summary: The medium for hNPCs consists of DMEM/F12, N2 supplement (ThermoFisher, Cat.# 17502048), NEAA (ThermoFisher, Cat. # 11140050), 2 ug/ml heparin, 2 uM cyclopamine, and B27 (ThermoFisher, Cat. # 17504044). A Caspase-Glo 3/7 assay kit (catalog number G8092; Promega, Madison, WI) was used to detect caspase-3 activity induced by Zika virus infection in human cells. The reagent mixture was reconstituted as described in the protocol from the manufacturer. Polystyrene tissue culture treated and PDL coated white plates were obtained from Greiner Bio-One (Monroe, NC). Cells were seeded in 384- or 1536-well assay plates and cultured at 37 C with 5% CO2 for 16 to 20 hours. The typical cell seeding density in the 1536-well plate assay is 350 cells/well in 3 ul medium for hNPCs in tissue culture treated plates. Compounds were added to cells and incubated for one hour before addition of ZIKV solution to cells (2 FFU/cell). After incubation at 37 C with 5% CO2 for 6 hours, the reagent mixture of Caspase-Glo 3/7 assay kit was added to each well, followed by incubation at room temperature for 30 minutes. The luminescence intensity of the assay plates was measured using a ViewLux plate reader (PerkinElmer). Data were normalized by using the cell-containing wells without ZIKV as a negative control (0% induction of caspase 3/7 activity) and wells containing ZIKV infected cells (Caspase-3 activity induced) as a positive control (100% induction of caspase 3 activity). The percentage inhibitions of the increased Caspase-3 activity by small molecule inhibitors were then calculated.
Consider `Oc1ccc([C@H]2CNCc3c2ccc(O)c3O)cc1O`, for which the Potency result is “inactive”.
Take `CC(O)CN1CCN(CC(=O)[O-])CCN(CC(=O)[O-])CCN(CC(=O)[O-])CC1.[Gd+3]` (centres undefined): the Potency entry is “inactive”.
As for `O=S(=O)(CC1CS1)c1ccc(Oc2ccccc2)cc1` (centres undefined), the Potency entry was “inactive”.
The value for `O=C1C=CC[C@@H]2[C@H]3CCCN4CCC[C@@H](CN12)[C@@H]34` was “inactive”.
The value for `COC1(CS(=O)c2ccccc2)CCN(CCc2c[nH]c3ccc(F)cc23)CC1` (centres undefined) was “inactive”; that for `CC(C)[C@H]1C(=O)N[C@H](CO)Cc2c[nH]c3cccc(c23)N1C` was “inactive”.
Turning to `COP(=S)(OC)SCN1C(=O)c2ccccc2C1=O`, the Potency entry is “inactive”.
As for `CC[n+]1c(-c2ccccc2)c2cc(N)ccc2c2ccc(N)cc21`, the Potency entry was “inactive”.
The value for `COc1cccc2c1C(=O)c1c(O)c3c(c(O)c1C2=O)C[C@@](O)(C(=O)CO)CC3OC1CC(N2CCOC(OC)C2)C(O)C(C)O1` (some centres undefined) was “inactive”; that for `O=c1c2ccccc2[se]n1-c1ccccc1` was 7.74 µM (active); that for `O=C(Nc1ccc(Br)cc1)c1cc(Br)cc(Br)c1O` was 13.8 µM (active).
The value for `CC(C)N[C@@H]1CCn2c(=O)[nH]c3cccc(c32)[C@@H]1O` was “inactive”; that for `CC(C)[N+](C)(CCC(C(N)=O)(c1ccccc1)c1ccccc1)C(C)C` was “inactive”.
On to `O=C1CCC[C@@H]2[C@H]3CCCN4CCC[C@@H](CN12)[C@@H]34`, for which the Potency entry is “inactive”.
